Common to all, as to test: NCI-60 one-dose screen, 48 h (100 = growth as untreated, 0 = no growth, -100 = all killed)
One experiment relates to HCT-15 colon. Conditions: 10 µM unless noted.
A further experiment has as its system SNB-75 CNS. Conditions: 10 µM.
A further experiment relates to SNB-19 CNS. As to conditions: 10 µM unless noted.
For a further experiment, the system named is U251 CNS. As to conditions: 10 µM unless noted.
The test system of the next experiment is PC-3 prostate. As to conditions: 10 µM unless noted.
In a further experiment the test system is SK-MEL-5 melanoma. Conditions: 10 µM unless noted.
The subject of a further experiment is UACC-62 melanoma. Conditions: 10 µM unless noted.
Another experiment relates to LOX IMVI melanoma. As to conditions: 10 µM unless noted.
In a further experiment the test system is SK-MEL-28 melanoma. Conditions: 10 µM unless noted.
The next experiment has as its system EKVX NSCLC. Conditions: 10 µM unless noted.
The next experiment concerns SN12C renal. Conditions: 10 µM unless noted.
The test system of a further experiment is UO-31 renal. As to conditions: 10 µM unless noted.
For a further experiment, the system named is TK-10 renal. Conditions: 10 µM unless noted.
In the next experiment the test system is ACHN renal. As to conditions: 10 µM unless noted.
The subject of another experiment is CAKI-1 renal. As to conditions: 10 µM unless noted.
The next experiment relates to A498 renal. As to conditions: 10 µM unless noted.
Another experiment concerns CCRF-CEM leukemia. As to conditions: 10 µM unless noted.
The next experiment concerns MOLT-4 leukemia. Conditions: 10 µM unless noted.
The next experiment relates to SK-MEL-2 melanoma. Conditions: 10 µM unless noted.

Molecules are shown by their SMILES. This is part of a sample that, as a whole, favours compounds with a hit. Of some 83,000 tested, about 20% had one in any assay.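 How to read the values: 0–100, growth inhibition (40 = 60% inhibited); 0, no net growth; -100 to 0, cell death (-40 = 40% of starting cells died; -100 = all dead).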 Unmarked numbers belong to inactive results. Calls of active or inactive are those of the source. Rule for the calls: active = growth percent below 10; inactive = the rest.

`CNC(=S)NNC(=O)C1CC1`: the growth was 105% in the experiment with HCT-15 colon; 96.5% in the experiment on SNB-75 CNS; 106% with SNB-19 CNS; 109% in the experiment with U251 CNS; 102% in the experiment on PC-3 prostate; 105% with SK-MEL-5 melanoma. Also, the growth with UACC-62 melanoma is 111%; in the experiment with LOX IMVI melanoma it was 99.9%; in the experiment with SK-MEL-28 melanoma it was 113%; in the experiment with EKVX NSCLC, 105%; in the experiment on SN12C renal, 109%; in the experiment with UO-31 renal it was 77.5%. Moreover, the growth is 119% with TK-10 renal; 106% in the experiment on ACHN renal; 96% in the experiment on CAKI-1 renal; 109% in the experiment with A498 renal; 97.3% in the experiment on CCRF-CEM leukemia; 85.1% in the experiment on MOLT-4 leukemia.
In the case of `CCCCCCCCCCCCCCCCNC(=O)OC(C)C`, the growth is 55.9% in the experiment on HCT-15 colon; 64% in the experiment on SNB-75 CNS; 95.5% with SNB-19 CNS; 14.1% in the experiment with U251 CNS; -16.9% (active) with PC-3 prostate; 91% in the experiment on SK-MEL-5 melanoma. Moreover, the growth is 81.7% with UACC-62 melanoma; -2.25% (active) in the experiment with LOX IMVI melanoma; 95.9% with SK-MEL-28 melanoma; 58.7% in the experiment on SK-MEL-2 melanoma; 22.8% with EKVX NSCLC; 64.3% in the experiment with SN12C renal. For the same compound, the growth in the experiment on TK-10 renal was -3.04% (active); in the experiment with CAKI-1 renal, 28.5%; with A498 renal it was 75.1%; in the experiment with CCRF-CEM leukemia, 7.75% (active).
Turning to `COc1ccc(-c2c(-c3cc(OC)c4c(c3)OCO4)noc2N)cc1`, the growth was 14.2% with HCT-15 colon; 25.9% in the experiment with SNB-75 CNS; 34.4% with SNB-19 CNS; 16.4% in the experiment on U251 CNS; 25.6% with PC-3 prostate; -54.4% (active) with SK-MEL-5 melanoma. Besides, the growth is 32.7% in the experiment on UACC-62 melanoma; 15.4% in the experiment with LOX IMVI melanoma; 58.8% in the experiment with SK-MEL-28 melanoma; 53.4% with SK-MEL-2 melanoma; 44.6% with EKVX NSCLC; 22.9% in the experiment with SN12C renal. For the same compound, the growth was 36.1% with UO-31 renal; 54.8% in the experiment on TK-10 renal; 38.7% in the experiment with CAKI-1 renal; 23.6% in the experiment on A498 renal; 14.1% with CCRF-CEM leukemia; 4.69% (active) in the experiment with MOLT-4 leukemia.
As to `Oc1ccccc1/C=N/NC(=S)NC1CC2C=CC1C2` (stereo not given), the growth in the experiment on HCT-15 colon was 35.5%; in the experiment on SNB-75 CNS, 105%; in the experiment with SNB-19 CNS it was 82.3%; in the experiment with U251 CNS, 59.4%; in the experiment with PC-3 prostate it was 75.6%; in the experiment on SK-MEL-5 melanoma, 78.3%. Also, the growth in the experiment on UACC-62 melanoma was 82.9%; in the experiment with LOX IMVI melanoma, 44.9%; in the experiment on SK-MEL-28 melanoma, 83.1%; with EKVX NSCLC it was 95.3%; in the experiment on SN12C renal, 92.8%; with UO-31 renal, 49.8%. Further, the growth is 103% in the experiment on TK-10 renal; 73.6% with ACHN renal; 67.1% in the experiment on CAKI-1 renal; 96.2% in the experiment on A498 renal; 49.5% in the experiment with CCRF-CEM leukemia; 56.6% with MOLT-4 leukemia.
On to `COc1ccc(C2=CC(c3cc(OC)c(OC)c(OC)c3)NC(=O)N2)cc1OC` (stereo not given), for which the growth in the experiment with HCT-15 colon is 27.5%; in the experiment with SNB-75 CNS it was 2.17% (active); with SNB-19 CNS, 38.1%; with U251 CNS, 21.1%; in the experiment on PC-3 prostate, 51%; with SK-MEL-5 melanoma, 18.5%. The growth in the experiment on UACC-62 melanoma was 44.5%; in the experiment on LOX IMVI melanoma, 7.04% (active); in the experiment with SK-MEL-28 melanoma, 40%; in the experiment with SK-MEL-2 melanoma, 20.7%; in the experiment on EKVX NSCLC, 35.5%; in the experiment with SN12C renal it was 23.7%. The growth in the experiment with UO-31 renal was 22.8%; with TK-10 renal, 12.8%; in the experiment with CAKI-1 renal, 5.82% (active); in the experiment with A498 renal it was 19.3%; with CCRF-CEM leukemia it was 6.59% (active); with MOLT-4 leukemia, 17.9%.
As to `C=C1CCC2C3(C)COC(c4ccc(N(C)C)cc4)OC3CCC2(C)C1C/C=C1/C(=O)OCC1O` (stereo not given), the growth was 57.6% in the experiment with HCT-15 colon; 73.8% in the experiment with SNB-75 CNS; 85.9% with SNB-19 CNS; 51.1% with U251 CNS; 9.17% (active) in the experiment on PC-3 prostate; 60.7% in the experiment with SK-MEL-5 melanoma. The growth with UACC-62 melanoma was 63.1%; in the experiment with LOX IMVI melanoma, 11.9%; with SK-MEL-28 melanoma it was 94.9%; in the experiment with SK-MEL-2 melanoma, 45.1%; with EKVX NSCLC, 85.7%; with SN12C renal, 44.9%. Also, the growth was 54.2% with UO-31 renal; 94.3% with TK-10 renal; 79.3% with ACHN renal; 109% in the experiment on A498 renal; -41.6% (active) with CCRF-CEM leukemia; 37.7% with MOLT-4 leukemia.
With `CC1CCC(C)N(C)C1` (stereo not given), the growth was 117% in the experiment with HCT-15 colon; 89.7% with SNB-75 CNS; 98.6% in the experiment on SNB-19 CNS; 107% in the experiment on U251 CNS; 87.5% with PC-3 prostate; 107% in the experiment on SK-MEL-5 melanoma. For the same compound, the growth with UACC-62 melanoma is 99.7%; in the experiment on LOX IMVI melanoma, 95.9%; with SK-MEL-28 melanoma it was 107%; with EKVX NSCLC it was 112%; in the experiment with SN12C renal, 92.8%; in the experiment on UO-31 renal, 84.6%. The growth in the experiment on TK-10 renal is 102%; in the experiment on ACHN renal it was 105%; in the experiment with CAKI-1 renal, 101%; in the experiment with A498 renal, 76.5%; in the experiment on CCRF-CEM leukemia, 93.9%; with MOLT-4 leukemia, 92.5%.
Take `COc1ccc(CCNC2=CC(=O)CCC2)cc1OC`: the growth in the experiment with HCT-15 colon is 108%; with SNB-75 CNS, 92.9%; in the experiment with SNB-19 CNS, 105%; in the experiment with U251 CNS it was 107%; in the experiment with PC-3 prostate it was 93%; with SK-MEL-5 melanoma, 101%. Also, the growth in the experiment on UACC-62 melanoma was 109%; with LOX IMVI melanoma, 96.3%; in the experiment on SK-MEL-28 melanoma it was 111%; with EKVX NSCLC, 110%; with SN12C renal it was 102%; in the experiment on UO-31 renal, 81.2%. The growth in the experiment with TK-10 renal was 115%; in the experiment on ACHN renal, 110%; in the experiment with CAKI-1 renal, 102%; in the experiment with A498 renal, 105%; in the experiment with CCRF-CEM leukemia, 102%; in the experiment on MOLT-4 leukemia it was 76.2%.
As to `COc1ccc2c(c1)[nH]c(=O)c1c3cc(C)c(C)cc3cn21`, the growth is -87.5% (active) in the experiment with HCT-15 colon; 84.8% with SNB-75 CNS; 25.6% in the experiment with SNB-19 CNS; -97.1% (active) in the experiment on U251 CNS; -54.9% (active) with PC-3 prostate; 10.3% in the experiment on SK-MEL-5 melanoma. Besides, the growth with UACC-62 melanoma is 42.5%; in the experiment with LOX IMVI melanoma it was -99.2% (active); with SK-MEL-28 melanoma, -7.4% (active); in the experiment with SK-MEL-2 melanoma, -4.76% (active); in the experiment with EKVX NSCLC, 35.4%; in the experiment on SN12C renal it was -43.6% (active). The growth in the experiment with UO-31 renal was -31.4% (active); in the experiment on TK-10 renal, -34% (active); in the experiment with ACHN renal, 17.5%; in the experiment on A498 renal, 42%; in the experiment with CCRF-CEM leukemia it was -68.1% (active); with MOLT-4 leukemia, -10.9% (active).
